Assay [1] is described as follows: Nuclear factor erythroid 2-related factor 2/antioxidant responsive element (Nrf2/ARE) small molecule agonists: qHTS cell viability counter screen in human keratinocytes (AID 1919968; active = well fitted curve in the direction sought with a large enough effect in the repeat runs; an effect the other way counts as inactive or inconclusive; also: nearly all actives have a fitted effect of over 55% in size; also: potency is read from the fitted curve at half-maximal effect). A digest of the protocol:
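After a 5 h attachment period, ARE-reporter keratinocytes were dosed with compounds in DMSO and then cultured 23 h at 37 C. Cell viability came from CellTiter-Fluor signal read after a further 1 h.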
On the technique in general: qHTS replaces the single test concentration by a dilution series.

A short description of assay [2]: Nuclear factor erythroid 2-related factor 2/antioxidant responsive element (Nrf2/ARE) small molecule agonists: luciferase reporter gene qHTS assay in human keratinocytes (AID 1919969; also: nearly all actives have a fitted effect of over 35% in size). (In general: A reporter such as luciferase makes a cellular process visible.)
For assay [3], the target named is Gonadotropin-releasing hormone receptor (Homo sapiens) (UniProt P30968). As to the kind of experiment: Human gonadotropin-releasing hormone receptor (GnRHR) small molecule agonists, calcium flux assay in GnRHR-HEK293 cells (AID 1920063). Also: nearly all actives have a fitted effect of over 35% in size. Put shortly: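 We seeded human GnRHR-expressing HEK293 cells for 18 hours, loaded them with calcium dye for an hour at 37 C, added test compounds, and recorded fluorescence intensity kinetically for three minutes.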
Chain of Gonadotropin-releasing hormone receptor (Homo sapiens) (P30968 whole entry, looked up): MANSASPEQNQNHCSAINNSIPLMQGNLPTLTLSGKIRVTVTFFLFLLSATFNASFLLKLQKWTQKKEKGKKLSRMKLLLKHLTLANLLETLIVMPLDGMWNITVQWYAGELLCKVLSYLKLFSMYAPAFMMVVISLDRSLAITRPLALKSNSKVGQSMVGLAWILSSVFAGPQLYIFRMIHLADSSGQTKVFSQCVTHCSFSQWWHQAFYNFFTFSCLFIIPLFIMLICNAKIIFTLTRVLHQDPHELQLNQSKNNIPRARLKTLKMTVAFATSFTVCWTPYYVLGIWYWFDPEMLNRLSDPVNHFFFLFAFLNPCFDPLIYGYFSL
On the technique in general: Calcium flux is commonly read through the fluorescence of an indicator in the cells.

Assay [4] has as its target KiSS-1 receptor (Homo sapiens) (UniProt Q969F8). As to the kind of experiment: Human kisspeptin (KISS1R) small molecule agonists, calcium flux assay in KISS1R-HEK293 cells (AID 1920064; active = well fitted curve in the direction sought with a large enough effect in the repeat runs; an effect the other way counts as inactive or inconclusive). A digest of the protocol:
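Kinetic calcium assay, 1 s sampling over 3 min at Ex/Em 480/540, in HEK293 cells engineered with human KISS1R; compounds delivered in DMSO after 1 h dye loading.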

The nature of assay [5]: G protein-coupled receptor (GPCR) small molecule agonists, calcium flux assay: HEK293 wild type cell line counter screen (AID 1920065). A digest of the protocol: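 Calcium-sensitive dye, loaded 1 h at 37 C into cells cultured 18 h, reports compound-evoked calcium release as fluorescence (Ex/Em 480/540), measured over 3 min. Agonist mode; 15-point titrations, triplicate.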

Assay [6] is described as follows: p53 small molecule agonists, cell-based qHTS assay with human liver microsomes (AID 1963577). A digest of the protocol: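 Fluorescence of the beta-lactamase reporter in p53RE-bla cells, detected with LiveBLAzer substrate (2 h, room temperature, dark), served as the read-out after 16 h compound exposure at 37 C with human liver microsomes and NADPH, each 0.5 mg/mL final.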

Assay [7] can be described thus: p53 small molecule agonists, cell-based qHTS assay with rat liver microsomes (AID 1963578). Put shortly: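 Cells carrying a p53 response element–beta-lactamase reporter were plated and rested 5 h, then dosed with compound in DMSO plus rat liver microsomes and NADPH, each at 0.5 mg/mL final. After 16 h at 37 C, LiveBLAzer substrate was added for 2 h.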
Assay [8] in a line: p53 small molecule agonists, cell-based qHTS assay with human liver microsomes: qHTS cell viability counter screen (AID 1963579). Also: nearly all actives have a fitted effect of over 45% in size. Put shortly: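 Cytotoxicity counter screen: p53RE-bla, 4,000 cells/well; 5 h settle, 37 C/5% CO2; cpd + HLM 0.5 mg/mL + NADPH 0.5 mg/mL (final); 16 h, 37 C; CellTiter-Glo, 30 min RT, luminescence.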
The nature of assay [9]: p53 small molecule agonists, cell-based qHTS assay with rat liver microsomes: qHTS cell viability counter screen (AID 1963580). Also: nearly all actives have a fitted effect of over 45% in size. Put shortly:
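HCT-116 p53RE-bla, 4,000 cells/well, 5 h pre-incubation; cpd + rat liver microsomes 0.5 mg/mL + NADPH 0.5 mg/mL (final); 16 h, 37 C; CellTiter-Glo, 30 min RT; luminescence.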

Assay [10] can be described thus: p53 small molecule agonists, cell-based qHTS assay: qHTS cell viability counter screen (AID 1963581). Also: nearly all actives have a fitted effect of over 45% in size. Put shortly: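 Following 5 h attachment, HCT-116 p53RE-bla cells took up compound for 16 h at 37 C; the reporter was read with B/G FRET substrate (2 h RT), and viability then via CellTiter-Glo ATP luminescence.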
A short description of assay [11]: p53 small molecule agonists, cell-based qHTS assay (AID 1963582; active = well fitted activation curve with a large enough effect in the signal ratio in the repeat runs, not every such curve was filed as active; the % refers to the signal ratio). A digest of the protocol:
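In this cell-based concentration-response screen, a p53 response element drives beta-lactamase; cells received DMSO-borne compounds after 5 h culture and were incubated a further 16 h before FRET substrate development.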

Assay [12] addresses 5-hydroxytryptamine receptor 2A (Homo sapiens) (UniProt P28223). As to the kind of experiment: 5-hydroxytryptamine receptor 2A (HTR2A) small molecule antagonists, cell-based qHTS assay (AID 1963586). Also: nearly all actives have a fitted effect of over 45% in size. A digest of the protocol:
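Antagonist-mode intracellular calcium assay: DOI (4 nM) added after 5 min compound pre-incubation at room temperature to dye-loaded HTR2A-CHO cells. Fluorescence followed for 3 min, sampled every second.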

Assay [13] has the same target. As to the kind of experiment: 5-hydroxytryptamine receptor 2A (HTR2A) small molecule agonists, cell-based qHTS assay (AID 1963587). Also: nearly all actives have a fitted effect of over 30% in size. Put shortly:
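Kinetic calcium-flux fluorescence (2 min, 1 sec intervals) after compound addition in agonist mode. HTR2A-CHO cells were cultured 18 h, then dye-loaded 1 h at 37 C.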

The nature of assay [14]: cAMP Responsive Elements (CRE) small molecule agonists, cell-based qHTS assay (AID 1963590). A digest of the protocol: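 A CRE-responsive beta-lactamase reporter in HEK 293T cells was used. Treatment ran 3 h at 37 C; detection used LiveBLAzer B/G FRET substrate for 2 h at room temperature.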
Assay [15] in a line: cAMP Responsive Elements (CRE) small molecule antagonists, cell-based qHTS assay (AID 1963591; active = well fitted inhibition curve with a large enough effect in the signal ratio in the repeat runs, not every such curve was filed as active; the % refers to the signal ratio). Put shortly: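 HEK293T cells carrying a CRE-driven beta-lactamase reporter receive compound and NKH477 (0.25 uM final) for 3 h. Fluorescence from LiveBLAzer B/G FRET substrate is read after 2 h at room temperature.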
In assay [16] the target is Beta-2 adrenergic receptor (Homo sapiens) (UniProt P07550). As to the kind of experiment: Adrenergic beta2 receptor (ADRB2) small molecule antagonists, cell-based qHTS assay (AID 1963592). Also: series mostly up to about 92 µM; nearly all actives have a fitted effect of over 50% in size. Put shortly:
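Cells (CHO, stable ADRB2 overexpression) incubated 18-20hr at 37C; compounds added from DMSO; agonist mix (1nM isoproterenol, 100uM IBMX, 25uM Ro-20-1724) added; 0.5hr RT; d2-cAMP and anti-cAMP-cryptate added; 1hr RT; 665/615 nm read.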

Assay [17] has as its target D(2) dopamine receptor (Homo sapiens) (UniProt P14416). As to the kind of experiment: Dopamine D2 receptor (DRD2) small molecule agonists, cell-based qHTS assay (AID 1963594). Also: nearly all actives have a fitted effect of over 35% in size. A digest of the protocol:
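cAMP accumulation in DRD2-HEK293 cells measured by HTRF after 1 h detection; compounds added 10 min before NKH477 (200nM […]) forskolin-analogue stimulation, 30 min at room temperature, with Ro20-1724 present at 0.1 mM final.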

The target is the same in assay [18]. As to the kind of experiment: Dopamine D2 receptor (DRD2) small molecule antagonists, cell-based qHTS assay (AID 1963595; active = well fitted inhibition curve with a large enough effect in the signal ratio in the repeat runs, with a control signal flat; the % refers to the signal ratio). A digest of the protocol:
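Human DRD2 antagonist qHTS measuring cAMP by HTRF. The cells are exposed to compound for 10 min, then to NKH477 (200 nM) and quinpirole (12 nM) for 30 min at RT, with Ro20-1724 (0.1 mM) present throughout.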

Assay [19] addresses Muscarinic acetylcholine receptor M1 (Homo sapiens) (UniProt P11229). As to the kind of experiment: Cholinergic receptor muscarinic 1 (CHRM1) small molecule agonists, cell-based qHTS assay (AID 1963589). Also: nearly all actives have a fitted effect of over 35% in size. A digest of the protocol:
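Measures agonist-induced intracellular calcium rise. Stable human CHRM1 CHO line, 1 h dye load at 37 C, compounds from DMSO, kinetic fluorescence read.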

SMILES strings stand for the structures. Unmarked numbers belong to inactive results. Results filed as inconclusive are left out. Active and inactive are the calls of the source. Unless noted, calls follow the shape of the full dose curve.

Chain of 5-hydroxytryptamine receptor 2A (Homo sapiens) (P28223 whole entry, looked up): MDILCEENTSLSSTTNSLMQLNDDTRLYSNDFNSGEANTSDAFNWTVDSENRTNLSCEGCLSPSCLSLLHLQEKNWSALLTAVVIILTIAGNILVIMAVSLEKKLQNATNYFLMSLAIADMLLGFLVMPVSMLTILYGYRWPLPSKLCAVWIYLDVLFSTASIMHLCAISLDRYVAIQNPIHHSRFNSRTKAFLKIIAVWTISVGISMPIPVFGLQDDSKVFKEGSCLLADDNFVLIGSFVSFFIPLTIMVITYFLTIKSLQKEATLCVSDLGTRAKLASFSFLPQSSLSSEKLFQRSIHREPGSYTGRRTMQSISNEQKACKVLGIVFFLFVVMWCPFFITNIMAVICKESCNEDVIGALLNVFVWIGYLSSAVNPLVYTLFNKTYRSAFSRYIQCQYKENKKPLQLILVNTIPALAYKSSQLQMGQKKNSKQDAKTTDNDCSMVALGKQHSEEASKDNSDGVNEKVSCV
Chain of KiSS-1 receptor (Homo sapiens) (Q969F8 whole entry, looked up): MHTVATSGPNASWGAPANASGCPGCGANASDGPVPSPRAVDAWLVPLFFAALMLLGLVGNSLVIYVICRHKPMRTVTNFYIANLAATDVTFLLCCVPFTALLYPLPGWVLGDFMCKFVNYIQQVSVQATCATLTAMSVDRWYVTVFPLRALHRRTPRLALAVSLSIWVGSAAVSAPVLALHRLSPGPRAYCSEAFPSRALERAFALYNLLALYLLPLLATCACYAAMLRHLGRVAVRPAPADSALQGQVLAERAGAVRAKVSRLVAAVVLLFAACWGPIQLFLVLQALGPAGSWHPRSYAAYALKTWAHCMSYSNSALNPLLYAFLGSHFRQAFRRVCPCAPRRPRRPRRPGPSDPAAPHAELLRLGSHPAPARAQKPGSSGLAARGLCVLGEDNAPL
Chain of Beta-2 adrenergic receptor (Homo sapiens) (P07550 whole entry, looked up): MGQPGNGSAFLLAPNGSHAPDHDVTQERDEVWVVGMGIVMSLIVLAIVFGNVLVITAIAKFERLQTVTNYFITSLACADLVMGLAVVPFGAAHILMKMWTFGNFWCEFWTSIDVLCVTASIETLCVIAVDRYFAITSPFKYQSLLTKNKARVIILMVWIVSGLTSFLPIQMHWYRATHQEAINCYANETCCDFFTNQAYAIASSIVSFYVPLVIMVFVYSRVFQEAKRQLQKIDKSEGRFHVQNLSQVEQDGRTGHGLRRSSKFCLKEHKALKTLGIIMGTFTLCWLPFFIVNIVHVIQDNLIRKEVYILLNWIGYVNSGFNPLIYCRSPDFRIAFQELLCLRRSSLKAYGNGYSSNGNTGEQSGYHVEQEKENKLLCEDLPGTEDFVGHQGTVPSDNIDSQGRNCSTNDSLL
Chain of D(2) dopamine receptor (Homo sapiens) (P14416 whole entry, looked up): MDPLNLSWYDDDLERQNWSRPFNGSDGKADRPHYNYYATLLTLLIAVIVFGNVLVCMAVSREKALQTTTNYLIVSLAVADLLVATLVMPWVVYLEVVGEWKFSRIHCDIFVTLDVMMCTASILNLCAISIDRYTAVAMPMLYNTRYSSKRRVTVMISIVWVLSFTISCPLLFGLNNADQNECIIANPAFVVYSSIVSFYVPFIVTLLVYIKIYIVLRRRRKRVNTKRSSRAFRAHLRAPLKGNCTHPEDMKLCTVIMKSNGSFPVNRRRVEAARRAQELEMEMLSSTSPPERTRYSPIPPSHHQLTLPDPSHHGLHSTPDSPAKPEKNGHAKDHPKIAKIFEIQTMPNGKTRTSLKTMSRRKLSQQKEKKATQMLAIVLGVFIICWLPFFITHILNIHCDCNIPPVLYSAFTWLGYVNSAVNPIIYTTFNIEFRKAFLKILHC
Chain of Muscarinic acetylcholine receptor M1 (Homo sapiens) (P11229 whole entry, looked up): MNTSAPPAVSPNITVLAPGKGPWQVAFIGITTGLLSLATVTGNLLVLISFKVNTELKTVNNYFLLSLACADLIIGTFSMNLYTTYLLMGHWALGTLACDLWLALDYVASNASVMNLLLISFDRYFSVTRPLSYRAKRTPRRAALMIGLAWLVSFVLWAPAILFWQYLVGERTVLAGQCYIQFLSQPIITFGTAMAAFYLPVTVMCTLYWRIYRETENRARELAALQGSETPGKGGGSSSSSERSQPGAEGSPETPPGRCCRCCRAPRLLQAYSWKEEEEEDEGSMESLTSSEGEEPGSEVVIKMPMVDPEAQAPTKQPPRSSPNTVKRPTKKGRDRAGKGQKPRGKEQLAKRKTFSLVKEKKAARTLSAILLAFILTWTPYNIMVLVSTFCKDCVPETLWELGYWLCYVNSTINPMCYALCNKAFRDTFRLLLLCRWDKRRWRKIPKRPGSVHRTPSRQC

`CC(C)(O)CCc1ccccc1`: the Potency entry in assay [1], in assay [2], in assay [3], in assay [6], in assay [7] and in assay [8] was “inactive” throughout. The Potency result in assay [9], in assay [10], in assay [11], in [12], in assay [13] and in assay [14] was “inactive” each time. The Potency result in [15], in [16], in assay [17] and in [18] was “inactive” each time. The result in [4] and in assay [5] was inactive.

Take `CC(=O)c1ccc(Cl)c(Cl)c1Cl`: the Potency entry in [1], in [2], in assay [3], in [6], in [7] and in assay [8] was “inactive” each time. Further, the Potency result in assay [9], in assay [10], in assay [11], in [12], in [13] and in assay [19] was “inactive” each time. For the same molecule, the Potency result in assay [15], in assay [16] and in assay [17] was “inactive” throughout. Moreover, the outcome in assay [4] and in assay [5] was inactive.

Regarding `OCCC(F)(F)C(F)(F)C(F)(F)C(F)(F)C(F)(F)C(F)(F)C(F)(F)C(F)(F)F`, the Potency result in assay [1], in [2], in assay [3], in [6], in assay [7] and in assay [8] was “inactive” in each case. Besides, the Potency result in assay [9], in assay [10], in assay [11], in assay [12], in assay [13] and in assay [19] was “inactive” in each case. For the same molecule, the Potency result in assay [14], in [15], in [16] and in assay [18] was “inactive” each time. Moreover, the result in [4] and in assay [5] was inactive.

Consider `CCOC(=O)c1cccnc1`, for which the Potency result in assay [1], in assay [2], in [3], in [6], in assay [7] and in assay [8] was “inactive” throughout. Further, the Potency entry in assay [9], in assay [10], in assay [11], in assay [12], in assay [13] and in assay [19] was “inactive” in each case. Besides, the Potency result in [14], in assay [16], in [17] and in [18] was “inactive” throughout. Besides, the result in assay [4] and in [5] was inactive.

`CNC(=O)N(c1ccccc1)c1ccccc1`: the Potency entry in [1], in assay [2], in [3], in [6], in assay [7] and in [8] was “inactive” in each case. Further, the Potency result in assay [9], in [10], in assay [11], in assay [12], in assay [13] and in assay [14] was “inactive” in each case. Besides, the Potency result in assay [15], in assay [16], in [17] and in assay [18] was “inactive” throughout. The result in [4] and in assay [5] was inactive.

For `CC(=O)SC[C@@H](Cc1ccccc1)C(=O)NCC(=O)OCc1ccccc1`, the Potency result in [1], in [2], in assay [3], in [6], in assay [7] and in [8] was “inactive” each time. In addition, the Potency entry in assay [9], in assay [10], in assay [11], in assay [12], in assay [13] and in [19] was “inactive” throughout. Besides, the Potency entry in [14], in assay [16], in assay [17] and in [18] was “inactive” each time. In addition, the outcome in assay [4] and in [5] was inactive.

Consider `CC(=O)Nc1cc(S(=O)(=O)O)cc2cc(S(=O)(=O)O)c(N=Nc3ccccc3)c(O)c12`, for which the Potency in [1] was 27.3 µM (active). For the same molecule, the Potency result in assay [2], in assay [3], in assay [6], in assay [7], in [8] and in assay [9] was “inactive” each time. Besides, the Potency entry in [10], in assay [11], in assay [12], in [13], in assay [19] and in [15] was “inactive” each time. In addition, the Potency entry in [17] was “inactive”. In addition, the result in assay [4] and in assay [5] was inactive.

Regarding `CCCCCC[C@@H](O)C/C=C\CCCCCCCC(=O)OCC(O)CO` (some centres not stated), the Potency result in assay [1], in assay [2], in [3], in [6], in assay [7] and in assay [8] was “inactive” throughout. In addition, the Potency entry in assay [9], in assay [10], in assay [11], in assay [12], in [13] and in [19] was “inactive” each time. Also, the Potency result in assay [16], in assay [17] and in [18] was “inactive” each time. Besides, the outcome in assay [4] and in [5] was inactive.

With `CC(C)(C#N)Nc1nc(Cl)nc(NC2CC2)n1`, the Potency entry in assay [1], in assay [2], in assay [3], in assay [6], in assay [7] and in assay [8] was “inactive” in each case. Besides, the Potency entry in [9], in assay [10], in assay [11], in assay [12], in assay [13] and in assay [19] was “inactive” each time. In addition, the Potency result in [14], in assay [17] and in assay [18] was “inactive” throughout. Also, the outcome in [4] and in assay [5] was inactive.
